The source of these data is the supplement of paper PMC10849652.

Of roughly 8,800 targets only a part is listed; those with a hit were picked by preference. About 0.5% of all pairs of compound and target were hits. Unmarked numbers belong to inactive results.

UniProt Q8WWK9, sequence (Q8WWK9 whole entry, looked up): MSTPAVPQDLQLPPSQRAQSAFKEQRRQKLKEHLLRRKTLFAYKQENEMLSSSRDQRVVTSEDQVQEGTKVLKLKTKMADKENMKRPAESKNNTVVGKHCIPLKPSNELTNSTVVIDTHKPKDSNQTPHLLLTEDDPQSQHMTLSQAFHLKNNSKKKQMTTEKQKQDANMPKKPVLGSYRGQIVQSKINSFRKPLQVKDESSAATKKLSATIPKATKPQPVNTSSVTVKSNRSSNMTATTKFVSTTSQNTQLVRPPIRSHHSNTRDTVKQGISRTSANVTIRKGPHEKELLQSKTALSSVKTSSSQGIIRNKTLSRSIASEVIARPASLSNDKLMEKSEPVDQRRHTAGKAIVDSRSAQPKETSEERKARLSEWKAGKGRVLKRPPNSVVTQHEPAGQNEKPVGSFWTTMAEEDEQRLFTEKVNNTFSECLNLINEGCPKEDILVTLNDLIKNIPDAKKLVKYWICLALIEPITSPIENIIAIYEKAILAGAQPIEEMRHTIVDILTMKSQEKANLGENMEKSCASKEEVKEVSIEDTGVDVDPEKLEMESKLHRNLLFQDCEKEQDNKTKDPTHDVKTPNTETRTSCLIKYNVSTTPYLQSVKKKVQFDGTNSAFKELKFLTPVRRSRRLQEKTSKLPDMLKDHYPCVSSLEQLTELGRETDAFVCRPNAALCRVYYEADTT
UniProt Q9UHD1, sequence (Q9UHD1 whole entry, looked up): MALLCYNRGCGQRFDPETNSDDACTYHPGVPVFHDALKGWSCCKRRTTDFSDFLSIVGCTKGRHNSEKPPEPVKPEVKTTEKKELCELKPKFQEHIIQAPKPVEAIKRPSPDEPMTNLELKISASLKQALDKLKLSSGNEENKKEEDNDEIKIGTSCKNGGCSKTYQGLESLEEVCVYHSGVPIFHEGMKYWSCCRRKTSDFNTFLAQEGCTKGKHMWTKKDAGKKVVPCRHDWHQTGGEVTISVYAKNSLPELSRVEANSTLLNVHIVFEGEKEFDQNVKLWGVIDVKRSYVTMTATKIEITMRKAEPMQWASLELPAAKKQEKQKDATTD
UniProt Q9H5X1, sequence (Q9H5X1 whole entry, looked up): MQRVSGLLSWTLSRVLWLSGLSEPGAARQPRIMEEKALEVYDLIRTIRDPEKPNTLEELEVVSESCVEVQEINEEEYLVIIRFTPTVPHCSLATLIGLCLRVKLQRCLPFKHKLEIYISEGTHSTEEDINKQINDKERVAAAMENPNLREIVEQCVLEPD
UniProt Q8TB03, sequence (Q8TB03 whole entry, looked up): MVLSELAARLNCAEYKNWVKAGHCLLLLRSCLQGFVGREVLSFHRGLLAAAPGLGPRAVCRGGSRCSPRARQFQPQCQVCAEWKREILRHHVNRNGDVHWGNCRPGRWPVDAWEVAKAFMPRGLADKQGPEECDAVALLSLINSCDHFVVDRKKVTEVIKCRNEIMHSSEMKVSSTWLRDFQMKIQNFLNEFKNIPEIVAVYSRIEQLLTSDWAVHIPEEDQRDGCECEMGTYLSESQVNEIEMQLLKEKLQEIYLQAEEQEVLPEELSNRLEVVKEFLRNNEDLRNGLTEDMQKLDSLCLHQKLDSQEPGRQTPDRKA
UniProt P00374, sequence (P00374 whole entry, looked up): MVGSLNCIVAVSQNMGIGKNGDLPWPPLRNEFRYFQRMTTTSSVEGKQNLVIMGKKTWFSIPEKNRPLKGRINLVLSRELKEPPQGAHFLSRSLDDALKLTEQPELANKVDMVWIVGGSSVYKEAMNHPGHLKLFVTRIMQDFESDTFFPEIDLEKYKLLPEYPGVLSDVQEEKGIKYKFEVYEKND
UniProt P31146, sequence (P31146 whole entry, looked up): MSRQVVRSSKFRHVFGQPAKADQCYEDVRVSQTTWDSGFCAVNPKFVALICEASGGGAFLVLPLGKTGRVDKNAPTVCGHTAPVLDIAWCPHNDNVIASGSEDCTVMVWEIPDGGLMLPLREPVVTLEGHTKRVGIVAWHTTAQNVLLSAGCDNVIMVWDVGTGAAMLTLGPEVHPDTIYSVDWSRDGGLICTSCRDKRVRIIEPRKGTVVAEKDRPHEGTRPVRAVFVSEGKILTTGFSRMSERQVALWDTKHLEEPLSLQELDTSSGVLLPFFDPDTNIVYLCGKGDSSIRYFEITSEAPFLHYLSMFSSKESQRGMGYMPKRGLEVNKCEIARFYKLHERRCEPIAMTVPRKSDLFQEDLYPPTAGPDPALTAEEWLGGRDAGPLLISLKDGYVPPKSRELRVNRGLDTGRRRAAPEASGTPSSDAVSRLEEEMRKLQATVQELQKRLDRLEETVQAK
UniProt O15111, sequence (O15111 whole entry, looked up): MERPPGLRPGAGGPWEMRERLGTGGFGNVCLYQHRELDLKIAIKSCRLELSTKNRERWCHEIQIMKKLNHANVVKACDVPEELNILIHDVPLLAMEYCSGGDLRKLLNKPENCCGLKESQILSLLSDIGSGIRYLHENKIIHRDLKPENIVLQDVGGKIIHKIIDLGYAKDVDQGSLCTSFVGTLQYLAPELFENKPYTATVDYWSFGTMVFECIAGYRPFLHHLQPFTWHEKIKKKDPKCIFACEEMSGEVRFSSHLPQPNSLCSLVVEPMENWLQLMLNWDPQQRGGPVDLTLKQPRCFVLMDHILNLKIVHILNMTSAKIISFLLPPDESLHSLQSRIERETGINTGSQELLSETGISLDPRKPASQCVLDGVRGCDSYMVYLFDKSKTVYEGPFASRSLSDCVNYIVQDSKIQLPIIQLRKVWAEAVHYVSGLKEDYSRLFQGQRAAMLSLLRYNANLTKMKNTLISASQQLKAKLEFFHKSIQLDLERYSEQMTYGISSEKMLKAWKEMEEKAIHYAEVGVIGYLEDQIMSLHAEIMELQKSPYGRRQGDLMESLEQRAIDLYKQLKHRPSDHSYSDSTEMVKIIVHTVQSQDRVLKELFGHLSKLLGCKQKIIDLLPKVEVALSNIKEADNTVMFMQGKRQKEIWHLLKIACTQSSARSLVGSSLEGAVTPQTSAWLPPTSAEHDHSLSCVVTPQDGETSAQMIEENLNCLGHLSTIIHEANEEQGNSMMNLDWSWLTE
UniProt Q9NSV4, sequence (Q9NSV4 whole entry, looked up): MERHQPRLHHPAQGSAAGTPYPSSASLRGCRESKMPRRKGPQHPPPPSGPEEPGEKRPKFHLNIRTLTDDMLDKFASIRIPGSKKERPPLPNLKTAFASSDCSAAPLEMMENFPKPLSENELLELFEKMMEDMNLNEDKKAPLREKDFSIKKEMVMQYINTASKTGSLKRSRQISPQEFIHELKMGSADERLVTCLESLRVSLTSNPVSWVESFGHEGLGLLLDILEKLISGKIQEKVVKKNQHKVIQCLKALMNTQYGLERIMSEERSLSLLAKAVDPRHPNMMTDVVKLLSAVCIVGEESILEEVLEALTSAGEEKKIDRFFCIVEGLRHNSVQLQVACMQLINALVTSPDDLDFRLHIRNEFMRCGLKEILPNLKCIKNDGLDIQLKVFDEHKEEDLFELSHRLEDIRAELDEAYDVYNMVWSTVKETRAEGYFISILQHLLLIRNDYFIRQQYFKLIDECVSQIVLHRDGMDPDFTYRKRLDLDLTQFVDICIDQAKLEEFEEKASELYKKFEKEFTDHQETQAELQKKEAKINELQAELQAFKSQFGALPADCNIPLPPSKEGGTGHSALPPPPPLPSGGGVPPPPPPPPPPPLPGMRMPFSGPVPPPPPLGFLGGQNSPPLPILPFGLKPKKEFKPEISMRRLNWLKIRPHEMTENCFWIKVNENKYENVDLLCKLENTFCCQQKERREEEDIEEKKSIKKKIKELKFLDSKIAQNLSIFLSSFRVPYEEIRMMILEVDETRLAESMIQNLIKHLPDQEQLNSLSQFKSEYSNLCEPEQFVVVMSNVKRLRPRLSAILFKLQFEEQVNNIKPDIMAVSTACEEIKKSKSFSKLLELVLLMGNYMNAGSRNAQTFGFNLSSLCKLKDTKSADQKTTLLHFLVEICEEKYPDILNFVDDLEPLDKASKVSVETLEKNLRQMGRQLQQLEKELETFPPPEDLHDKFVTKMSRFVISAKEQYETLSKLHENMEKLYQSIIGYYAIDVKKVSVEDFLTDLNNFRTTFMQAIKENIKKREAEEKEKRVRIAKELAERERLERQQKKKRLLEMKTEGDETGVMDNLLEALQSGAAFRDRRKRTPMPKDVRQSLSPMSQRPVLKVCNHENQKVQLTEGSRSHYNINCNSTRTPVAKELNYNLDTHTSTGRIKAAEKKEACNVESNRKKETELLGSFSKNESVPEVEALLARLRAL
UniProt Q14019, sequence (Q14019 whole entry, looked up): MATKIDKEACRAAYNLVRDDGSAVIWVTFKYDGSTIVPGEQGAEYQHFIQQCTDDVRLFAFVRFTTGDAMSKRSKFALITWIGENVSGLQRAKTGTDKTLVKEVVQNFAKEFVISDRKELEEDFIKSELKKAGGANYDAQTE
UniProt Q9BY43, sequence (Q9BY43 whole entry, looked up): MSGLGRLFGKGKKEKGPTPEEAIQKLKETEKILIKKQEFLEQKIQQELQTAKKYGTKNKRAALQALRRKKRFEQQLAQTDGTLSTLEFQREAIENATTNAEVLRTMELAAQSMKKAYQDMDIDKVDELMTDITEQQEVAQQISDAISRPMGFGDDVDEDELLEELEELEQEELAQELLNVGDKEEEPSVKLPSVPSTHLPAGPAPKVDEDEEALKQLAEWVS
UniProt Q9P003, sequence (Q9P003 whole entry, looked up): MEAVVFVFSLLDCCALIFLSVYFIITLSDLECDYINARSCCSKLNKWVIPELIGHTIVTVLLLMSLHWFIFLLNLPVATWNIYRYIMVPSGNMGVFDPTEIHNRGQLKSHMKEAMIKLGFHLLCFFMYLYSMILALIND
UniProt O76075, sequence (O76075 whole entry, looked up): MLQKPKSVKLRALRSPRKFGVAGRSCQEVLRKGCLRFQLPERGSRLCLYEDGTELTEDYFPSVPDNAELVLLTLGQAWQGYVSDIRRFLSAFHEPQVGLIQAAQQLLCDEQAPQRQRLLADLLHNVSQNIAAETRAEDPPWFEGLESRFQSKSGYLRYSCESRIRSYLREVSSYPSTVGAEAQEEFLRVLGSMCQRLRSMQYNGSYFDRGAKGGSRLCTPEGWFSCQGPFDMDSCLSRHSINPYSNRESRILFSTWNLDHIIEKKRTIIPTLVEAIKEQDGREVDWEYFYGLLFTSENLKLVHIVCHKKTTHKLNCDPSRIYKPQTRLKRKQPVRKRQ

Compound in one experiment: C/C(=N\NC(=O)C1=CC(=CC=C1)S(=O)(=O)N2CCOCC2)/C3=C(C=CC(=C3)Cl)O
Put plainly: log2 fold change, soluble protein after heating vs DMSO (PISA); higher = thermal stabilisation; K562 lysate, 10 uM; active = over 0.2 and 3.5 SD of the protein, either way, in both replicates (recomputed). In short, it runs like this:
(§1)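 A 30 min treatment with 10 μM compound was applied to crude K562 extract at 1 mg/mL protein in PBS pH 7.4 with 1 mM MgCl2. Heating for 3 min spanned 48°C-58°C, after which aliquots were pooled, adjusted to 0.5% NP-40 at 4°C and spun at 21,000xg for 90 min. TMTpro 16plex LC-MS/MS of the supernatant, with channel sums equalised, gave values recorded as log-two fold change in thermal stability against solvent controls, from duplicates.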
CKAP2 (UniProt Q8WWK9): the log2 fold change was -0.158.

With CIC (UniProt I3L2J0), the log2 fold change was -0.248.

COTL1 (UniProt Q14019): the log2 fold change is 0.04.

On to CHORDC1 (UniProt Q9UHD1), for which the log2 fold change was 0.007.

With CXorf38 (UniProt Q8TB03), the log2 fold change was 0.067.

On to DHFR (UniProt P00374), for which the log2 fold change was 0.046.

As for CORO1A (UniProt P31146), the log2 fold change is 0.086.

As to CHUK (UniProt O15111), the log2 fold change is 0.114.

On to DIAPH3 (UniProt Q9NSV4), for which the log2 fold change was 0.07.

In the case of CIP2A (UniProt Q8TCG1), the log2 fold change was 0.18.

For CIAO2A (UniProt Q9H5X1), the log2 fold change was 0.029.

Compound in a further experiment: C1=CC(=CC=C1C2=NC3=C(N2)C=C(C=C3)C(=O)N)OC4=CC=C(C=C4)Cl
The experiment is described as above. In short, it runs like this:
as §1
For DLGAP5 (UniProt Q15398), the log2 fold change was -0.006.

In the case of DCTN1 (UniProt Q14203), the log2 fold change is -0.001.

As for DOCK10 (UniProt Q96BY6), the log2 fold change was -0.03.

In the case of DFFB (UniProt O76075), the log2 fold change was 0.071.

Consider CWC22 (UniProt Q9HCG8), for which the log2 fold change was -0.046.

Regarding CHMP4A isoform 2 (UniProt Q9BY43), the log2 fold change is 0.018.

Regarding DDX54 isoform 2 (UniProt Q8TDD1), the log2 fold change was -0.038.

Turning to DLG3 isoform 2 (UniProt Q92796), the log2 fold change was 0.073.

COG3 (UniProt Q96JB2): the log2 fold change was -0.037.

In the case of CMPK2 (UniProt Q5EBM0), the log2 fold change was 0.006.

For CNOT6L (UniProt Q96LI5), the log2 fold change is 0.007.

As to CSK (UniProt P41240), the log2 fold change was -0.004.

Consider CYP24A1 (UniProt Q07973), for which the log2 fold change is 0.148.

With DAZAP1 (UniProt Q96EP5), the log2 fold change was 0.03.

CNIH4 (UniProt Q9P003): the log2 fold change was -0.06.

As to DNM2 (UniProt P50570), the log2 fold change was 0.049.

Regarding CMIP (UniProt Q8IY22), the log2 fold change is -0.008.

Turning to COQ9 (UniProt O75208), the log2 fold change is -0.001.

With CNOT2 (UniProt Q9NZN8), the log2 fold change was 0.021.

As for DOCK8 (UniProt Q8NF50), the log2 fold change is -0.016.

As for CSNK2B (UniProt P67870), the log2 fold change is -0.039.

Take CPT1A (UniProt P50416): the log2 fold change is 0.01.

DNAH10 (UniProt Q8IVF4): the log2 fold change was -0.059.

In the case of CKAP2 (UniProt Q8WWK9), the log2 fold change was -0.062.

For the target CIC (UniProt I3L2J0), the log2 fold change was 0.079.

For the target COTL1 (UniProt Q14019), the log2 fold change was 0.013.

As for CHORDC1 (UniProt Q9UHD1), the log2 fold change is 0.017.

Turning to CXorf38 (UniProt Q8TB03), the log2 fold change was -0.003.

DHFR (UniProt P00374): the log2 fold change was -0.023.

On to CORO1A (UniProt P31146), for which the log2 fold change was -0.032.

On to CHUK (UniProt O15111), for which the log2 fold change is -0.076.

On to DIAPH3 (UniProt Q9NSV4), for which the log2 fold change is -0.022.

Consider CIP2A (UniProt Q8TCG1), for which the log2 fold change was -0.086.

Regarding CIAO2A (UniProt Q9H5X1), the log2 fold change is 0.03.

Compound in the next experiment: C1=CC2=C(C=CC(=C2)/C=C\3/C(=O)NC(=NCC4=CC=CS4)S3)N=C1
Described as above. Summed up:
as §1
For the target DLGAP5 (UniProt Q15398), the log2 fold change was -0.024.

On to DCTN1 (UniProt Q14203), for which the log2 fold change is -0.001.

With DOCK10 (UniProt Q96BY6), the log2 fold change is 0.007.

Turning to DFFB (UniProt O76075), the log2 fold change is 0.048.

With CWC22 (UniProt Q9HCG8), the log2 fold change was -0.009.

Regarding CHMP4A isoform 2 (UniProt Q9BY43), the log2 fold change was -0.01.

Turning to DDX54 isoform 2 (UniProt Q8TDD1), the log2 fold change was -0.035.

Regarding DLG3 isoform 2 (UniProt Q92796), the log2 fold change is 0.002.

As for COG3 (UniProt Q96JB2), the log2 fold change is -0.049.

Regarding CMPK2 (UniProt Q5EBM0), the log2 fold change is -0.035.

For CNOT6L (UniProt Q96LI5), the log2 fold change was -0.02.

CSK (UniProt P41240): the log2 fold change is -0.028.

For the target CYP24A1 (UniProt Q07973), the log2 fold change was -0.09.

On to DAZAP1 (UniProt Q96EP5), for which the log2 fold change is 0.023.

On to CNIH4 (UniProt Q9P003), for which the log2 fold change is 0.129.

Consider DNM2 (UniProt P50570), for which the log2 fold change is 0.013.

Take CMIP (UniProt Q8IY22): the log2 fold change is 0.055.

As to COQ9 (UniProt O75208), the log2 fold change is 0.041.

For the target CNOT2 (UniProt Q9NZN8), the log2 fold change is 0.015.

In the case of DOCK8 (UniProt Q8NF50), the log2 fold change is 0.018.

With CSNK2B (UniProt P67870), the log2 fold change is 0.151.

Regarding CPT1A (UniProt P50416), the log2 fold change was -0.001.

As for DNAH10 (UniProt Q8IVF4), the log2 fold change is -0.053.

As to CKAP2 (UniProt Q8WWK9), the log2 fold change was -0.148.

Take CIC (UniProt I3L2J0): the log2 fold change is 0.122.

As to COTL1 (UniProt Q14019), the log2 fold change was -0.006.

Turning to CHORDC1 (UniProt Q9UHD1), the log2 fold change is 0.001.

Take CXorf38 (UniProt Q8TB03): the log2 fold change was 0.01.

With DHFR (UniProt P00374), the log2 fold change is -0.019.

On to CORO1A (UniProt P31146), for which the log2 fold change was 0.036.

Take CHUK (UniProt O15111): the log2 fold change was 0.01.

With DIAPH3 (UniProt Q9NSV4), the log2 fold change was 0.05.

For CIP2A (UniProt Q8TCG1), the log2 fold change was 0.034.

As for CIAO2A (UniProt Q9H5X1), the log2 fold change was -0.056.
